A number with no mark means an inactive call. Records with an inconclusive call do not appear. Calls of active or inactive are those of the source. Unless noted, calls follow the shape of the dose curve; as a rule, active = well fitted curve in either direction with a large enough effect (not every such curve was filed as active); inconclusive = small, poorly fitted or top-dose-only effect, or another doubt; inactive = flat fitted curve, though single readings scatter.
Key:
[1] = target: Lysosomal acid glucosylceramidase (Homo sapiens) (UniProt P04062); assay: Glucocerebrosidase-p2 (AID 348; in the data active = potency below about 10 µM; also: potency is read from the fitted curve at half-maximal effect); details: purified GBA, blue fluorogenic substrate, 40 min
Sequence of Lysosomal acid glucosylceramidase (Homo sapiens) (P04062 whole entry, looked up): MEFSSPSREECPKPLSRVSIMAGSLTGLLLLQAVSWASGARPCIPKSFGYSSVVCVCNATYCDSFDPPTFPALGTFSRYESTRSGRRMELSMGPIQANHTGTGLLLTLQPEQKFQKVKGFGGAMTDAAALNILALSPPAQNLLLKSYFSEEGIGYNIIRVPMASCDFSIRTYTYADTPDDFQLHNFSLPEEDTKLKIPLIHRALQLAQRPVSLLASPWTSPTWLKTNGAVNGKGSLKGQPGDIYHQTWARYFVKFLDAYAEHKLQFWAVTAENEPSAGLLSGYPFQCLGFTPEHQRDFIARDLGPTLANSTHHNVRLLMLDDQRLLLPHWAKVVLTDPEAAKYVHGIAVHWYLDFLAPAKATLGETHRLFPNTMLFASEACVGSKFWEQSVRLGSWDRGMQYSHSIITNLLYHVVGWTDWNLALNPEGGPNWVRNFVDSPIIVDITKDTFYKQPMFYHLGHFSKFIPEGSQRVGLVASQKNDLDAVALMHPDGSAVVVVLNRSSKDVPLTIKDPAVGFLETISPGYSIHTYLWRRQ
Method in brief: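 Compounds titrated from 0.6 nM upwards against 0.2 nM enzyme in pH 5.9 citric acid/KH2PO4, taurocholate, tween-20; blue fluorogenic substrate 80 uM, 40 min room temperature, stopped and read Ex 365/Em 440 for AC50.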

[2] = AP1 Signaling Pathway (AID 357); details: ME-180 AP-1-bla reporter, EGF-induced, beta-lactamase ratio, 5 h; at 7.69 µM (top of the series) unless noted;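 also: ME-180 reporter cells stimulated with EGF at its EC50 level; % is scaled to controls: 0 for no effect and ±100 for the full control effect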
Method in brief: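 A ratiometric CCF4 readout (405 nm excitation; 460 and 530 nm emission) quantified AP-1-driven beta-lactamase in ME-180 cells after 5 h with compound and EC50 EGF; AC50 values were derived for activators and inhibitors.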

[3] = target: Cytochrome P450 1A2 (Homo sapiens) (UniProt P05177); assay: p450-cyp1a2 (AID 410; calls by dose curve; also: potency is read from the fitted curve at half-maximal effect;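 as to activity change, negative = inhibition: -100% = full effect of reference inhibitor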); details: recombinant CYP1A2, luciferin-ME demethylation, luminescence; series mostly up to 11.4 µM
Sequence of Cytochrome P450 1A2 (Homo sapiens) (P05177 whole entry, looked up): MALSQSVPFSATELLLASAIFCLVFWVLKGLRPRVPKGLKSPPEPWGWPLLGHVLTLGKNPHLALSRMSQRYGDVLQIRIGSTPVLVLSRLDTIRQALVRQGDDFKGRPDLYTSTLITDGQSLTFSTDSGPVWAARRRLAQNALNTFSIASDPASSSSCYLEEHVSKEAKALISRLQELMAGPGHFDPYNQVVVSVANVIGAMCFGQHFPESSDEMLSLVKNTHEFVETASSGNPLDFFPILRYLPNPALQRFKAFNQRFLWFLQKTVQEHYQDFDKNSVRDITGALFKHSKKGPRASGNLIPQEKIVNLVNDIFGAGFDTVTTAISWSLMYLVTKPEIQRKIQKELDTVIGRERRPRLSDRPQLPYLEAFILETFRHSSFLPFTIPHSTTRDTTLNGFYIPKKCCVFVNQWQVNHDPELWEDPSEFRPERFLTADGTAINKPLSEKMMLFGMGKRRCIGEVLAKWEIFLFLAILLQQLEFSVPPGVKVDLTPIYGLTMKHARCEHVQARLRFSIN
Method in brief: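 Human CYP1A2 (20nM) demethylated Luciferin-ME at its Km (100uM) in 100mM KPO4. After 10 min compound preincubation, NADPH regeneration ran the reaction 60 min at room temperature. Luciferin was read by luminescence, normalized to 57 uM furafylline.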

[4] = NFAT Signaling Pathway (AID 444); details: Jurkat NFAT-bla M1, carbachol, beta-lactamase ratio, 5 h; at 7.69 µM (top of the series) unless noted;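 also: carbachol stimulus at about its EC50 of 1 µM final; % is scaled to controls: 0 for no effect and ±100 for the full control effect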
Method in brief: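 Jurkat cells carrying an NFAT-driven β-lactamase reporter and co-transfected muscarinic M1 receptor were treated with compound plus carbachol (1 uM final, an EC50 level) for 5 h at 37 °C. CCF4 loading followed for 1 h at RT; 460/530 nm ratio gave %activity.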

[5] = Stat Signaling Pathway (AID 446); details: ME-180 SIE beta-lactamase reporter, IL-6 stimulated, 5 h; at 7.69 µM (top of the series) unless noted;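 also: ME-180 cervical cancer cells given 40 pM IL-6 alongside compound; SIE-controlled beta-lactamase reporter measured as 460/530 nm FRET emission ratio; % is scaled to controls: 0 for no effect and ±100 for the full control effect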
Method in brief: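 Reporter line: ME-180 cervical carcinoma, SIE-beta-lactamase. Treatment: compound with 40 pM IL-6, 5 hrs, 37 C, in low-serum OPTI-MEM with 10 mM HEPES pH 7.3. Detection: 460/530 nm fluorescence.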

[6] = target: Glucocorticoid receptor (Homo sapiens) (UniProt P04150); assay: GR-GFP Redistribution (AID 450;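 active = compounds whose dose series gives a full or clear partial fitted curve of increased nuclear translocation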; also: potency is read from the fitted curve at half-maximal effect); details: U2OS GR-GFP nuclear translocation, laser cytometry, 2 h
Sequence of Glucocorticoid receptor (Homo sapiens) (P04150 whole entry, looked up, the tested form may be a part): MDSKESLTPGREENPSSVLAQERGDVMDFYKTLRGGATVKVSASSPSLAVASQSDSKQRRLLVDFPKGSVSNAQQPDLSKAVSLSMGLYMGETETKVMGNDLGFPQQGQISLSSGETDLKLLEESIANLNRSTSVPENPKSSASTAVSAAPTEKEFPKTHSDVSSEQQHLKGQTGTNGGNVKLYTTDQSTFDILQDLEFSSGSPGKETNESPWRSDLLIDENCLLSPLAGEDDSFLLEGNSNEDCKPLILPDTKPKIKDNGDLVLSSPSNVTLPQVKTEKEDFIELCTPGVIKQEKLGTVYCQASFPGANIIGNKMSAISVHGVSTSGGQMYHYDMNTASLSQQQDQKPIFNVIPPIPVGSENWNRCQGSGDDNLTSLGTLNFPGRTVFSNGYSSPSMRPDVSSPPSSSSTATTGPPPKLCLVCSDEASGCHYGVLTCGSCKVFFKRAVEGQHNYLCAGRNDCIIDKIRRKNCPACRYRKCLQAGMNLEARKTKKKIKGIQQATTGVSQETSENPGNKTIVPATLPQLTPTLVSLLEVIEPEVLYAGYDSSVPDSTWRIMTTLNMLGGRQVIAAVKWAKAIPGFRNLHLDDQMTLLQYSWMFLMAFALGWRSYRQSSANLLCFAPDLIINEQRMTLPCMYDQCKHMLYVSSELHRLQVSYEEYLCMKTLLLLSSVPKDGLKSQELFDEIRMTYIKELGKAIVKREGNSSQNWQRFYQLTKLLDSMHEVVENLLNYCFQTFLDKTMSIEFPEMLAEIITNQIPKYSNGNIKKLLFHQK

[7] = target: Glucocorticoid receptor (Homo sapiens) (UniProt P04150); assay: GR-EFC Redistribution (AID 451; calls by dose curve; also: potency is read from the fitted curve at half-maximal effect); details: CHO-K1 GR-EFC translocation, beta-gal luminescence, 2 h
Method in brief: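 CHO-K1 cells stably expressing nuclear-localized β-gal enzyme acceptor and GR fused C-terminally to the enzyme donor fragment; ligand-driven nuclear translocation restores β-gal by complementation. Compounds titrated up to 46 uM final, 2 h at 37 °C; luminescence read.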

[8] = target: Mitogen-activated protein kinase 10 (Mus musculus) (UniProt Q61831); assay: JNK3 AlphaScreen Assay (AID 530); details: JNK3 lysate, c-Jun phosphorylation; series mostly up to 11.4 µM;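 also: kinase came from lysate of stimulated human HepG2 cells; signal reports phosphorylation of biotinylated GST-cJun 1-79 at Ser73 with 10 µM ATP; % is scaled to controls: 0 for no effect and ±100 for the full control effect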
Method in brief: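 JNK3 came from HepG2 lysates pre-activated with IL-1beta and TNF-alpha and phosphorylated biotinylated GST-cJun (1-79) at 10 uM ATP, pH 7.6, room temperature. Compounds were titrated. AlphaScreen signal used anti-phospho-cJun (Ser73) antibody.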

[9] = target: 3',5'-cyclic-AMP phosphodiesterase 4B (Homo sapiens) (UniProt Q07343); assay: qHTS Assay for Inhibitors of PDE-IV (AID 607; active = well fitted activation curve with a large enough effect in the main read-out, with a control signal flat, not every such curve was filed as active; also: % of control where 0% means no effect); details: HEK293 ACTOne CNG channel cells, membrane potential fluorescence; series mostly up to 22.9 µM
Sequence of 3',5'-cyclic-AMP phosphodiesterase 4B (Homo sapiens) (Q07343 whole entry, looked up): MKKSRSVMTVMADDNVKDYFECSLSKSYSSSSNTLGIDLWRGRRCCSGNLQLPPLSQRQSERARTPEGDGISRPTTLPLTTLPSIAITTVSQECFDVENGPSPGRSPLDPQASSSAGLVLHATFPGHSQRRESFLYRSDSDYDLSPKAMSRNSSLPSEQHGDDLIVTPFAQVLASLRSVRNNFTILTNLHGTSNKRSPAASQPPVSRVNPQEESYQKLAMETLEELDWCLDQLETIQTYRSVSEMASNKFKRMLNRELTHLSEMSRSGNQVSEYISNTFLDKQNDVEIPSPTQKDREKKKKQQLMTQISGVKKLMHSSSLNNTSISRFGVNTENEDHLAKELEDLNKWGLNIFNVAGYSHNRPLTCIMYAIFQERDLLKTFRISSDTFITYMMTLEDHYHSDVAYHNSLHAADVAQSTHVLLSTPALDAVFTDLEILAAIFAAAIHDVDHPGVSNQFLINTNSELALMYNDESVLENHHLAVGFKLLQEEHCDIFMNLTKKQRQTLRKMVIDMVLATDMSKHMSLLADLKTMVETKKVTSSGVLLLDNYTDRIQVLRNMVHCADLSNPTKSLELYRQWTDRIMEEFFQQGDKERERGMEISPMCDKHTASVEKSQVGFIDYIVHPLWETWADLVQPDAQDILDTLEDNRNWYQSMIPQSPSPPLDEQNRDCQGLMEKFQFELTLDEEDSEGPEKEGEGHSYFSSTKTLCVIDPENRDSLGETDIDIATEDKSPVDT
Method in brief: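 Cell-based read-out of cAMP via a modified cyclic nucleotide-gated channel and membrane potential dye (535/590 nm) in HEK293 cells expressing PDE4 endogenously. Compounds tested up to 22.9 uM final; 100 uM RO 20-1724 reference.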

[10] = target: Cytochrome P450 3A4 (Homo sapiens) (UniProt P08684); assay: qHTS Assay for Activators of Cytochrome P450 3A4 (AID 885; active = well fitted curve in the direction sought with a large enough effect; an effect the other way counts as inactive or inconclusive; also: nearly all actives have a fitted effect of over 65% in size); details: recombinant CYP3A4, Luciferin-PPXE luminescence, 60 min; series mostly up to 11.4 µM
Sequence of Cytochrome P450 3A4 (Homo sapiens) (P08684 whole entry, looked up): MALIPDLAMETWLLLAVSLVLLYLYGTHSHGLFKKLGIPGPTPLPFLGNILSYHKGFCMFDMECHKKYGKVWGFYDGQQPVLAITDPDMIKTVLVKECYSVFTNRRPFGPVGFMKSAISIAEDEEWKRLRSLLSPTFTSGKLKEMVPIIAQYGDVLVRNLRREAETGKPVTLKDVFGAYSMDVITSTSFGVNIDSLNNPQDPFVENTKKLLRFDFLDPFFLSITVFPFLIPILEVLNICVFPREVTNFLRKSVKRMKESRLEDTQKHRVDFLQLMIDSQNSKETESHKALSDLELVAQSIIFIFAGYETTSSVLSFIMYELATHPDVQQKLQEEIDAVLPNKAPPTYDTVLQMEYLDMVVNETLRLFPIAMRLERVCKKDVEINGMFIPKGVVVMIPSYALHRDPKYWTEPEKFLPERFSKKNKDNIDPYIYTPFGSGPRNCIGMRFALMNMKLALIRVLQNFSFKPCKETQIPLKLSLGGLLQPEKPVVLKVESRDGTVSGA
Method in brief: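 Signal was normalized against complete inhibition by 57 uM ketoconazole. The reaction used 20nM CYP3A4 with 25uM Luciferin-PPXE, 10-min compound preincubation and a 60-min NADPH-supported step at RT.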

[11] = target: Cytochrome P450 2D6 (Homo sapiens) (UniProt P10635); assay: qHTS Assay for Inhibitors and Substrates of Cytochrome P450 2D6 (AID 891; active = well fitted curve in the direction sought with a large enough effect; an effect the other way counts as inactive or inconclusive; also: nearly all actives have a fitted effect of over 60% in size; also: potency is read from the fitted curve at half-maximal effect); details: recombinant CYP2D6, luciferin-ME EGE luminescence; series mostly up to 11.4 µM
Sequence of Cytochrome P450 2D6 (Homo sapiens) (P10635 whole entry, looked up): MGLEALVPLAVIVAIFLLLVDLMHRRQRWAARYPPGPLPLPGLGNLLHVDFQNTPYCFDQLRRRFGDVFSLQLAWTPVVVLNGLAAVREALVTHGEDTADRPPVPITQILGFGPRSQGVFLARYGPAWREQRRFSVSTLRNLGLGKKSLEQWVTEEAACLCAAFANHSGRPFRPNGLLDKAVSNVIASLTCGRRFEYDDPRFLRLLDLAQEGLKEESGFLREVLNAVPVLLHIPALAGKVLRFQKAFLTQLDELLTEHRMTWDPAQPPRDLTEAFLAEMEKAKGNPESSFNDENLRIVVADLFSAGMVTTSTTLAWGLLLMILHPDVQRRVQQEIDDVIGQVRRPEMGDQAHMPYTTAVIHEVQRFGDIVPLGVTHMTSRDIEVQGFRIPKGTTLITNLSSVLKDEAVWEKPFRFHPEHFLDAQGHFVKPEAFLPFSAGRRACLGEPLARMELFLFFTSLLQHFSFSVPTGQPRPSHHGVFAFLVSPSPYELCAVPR
Method in brief: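 Human CYP2D6 (5 nM) with 30 uM Luciferin-ME EGE (at Km) in 100 mM KPO4, compound preincubated 10 min, then NADPH regeneration system for 60 min at room temperature. Luciferin read by luminescence; normalized to 1.43 uM quinidine.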

[12] = target: Cytochrome P450 2C19 (Homo sapiens) (UniProt P33261); assay: qHTS Assay for Inhibitors and Substrates of Cytochrome P450 2C19 (AID 899; active = well fitted curve in the direction sought with a large enough effect; an effect the other way counts as inactive or inconclusive; also: potency is read from the fitted curve at half-maximal effect; nearly all actives have a fitted effect of over 60% in size); details: recombinant CYP2C19, luciferin-H EGE luminescence; series mostly up to 11.4 µM
Sequence of Cytochrome P450 2C19 (Homo sapiens) (P33261 whole entry, looked up): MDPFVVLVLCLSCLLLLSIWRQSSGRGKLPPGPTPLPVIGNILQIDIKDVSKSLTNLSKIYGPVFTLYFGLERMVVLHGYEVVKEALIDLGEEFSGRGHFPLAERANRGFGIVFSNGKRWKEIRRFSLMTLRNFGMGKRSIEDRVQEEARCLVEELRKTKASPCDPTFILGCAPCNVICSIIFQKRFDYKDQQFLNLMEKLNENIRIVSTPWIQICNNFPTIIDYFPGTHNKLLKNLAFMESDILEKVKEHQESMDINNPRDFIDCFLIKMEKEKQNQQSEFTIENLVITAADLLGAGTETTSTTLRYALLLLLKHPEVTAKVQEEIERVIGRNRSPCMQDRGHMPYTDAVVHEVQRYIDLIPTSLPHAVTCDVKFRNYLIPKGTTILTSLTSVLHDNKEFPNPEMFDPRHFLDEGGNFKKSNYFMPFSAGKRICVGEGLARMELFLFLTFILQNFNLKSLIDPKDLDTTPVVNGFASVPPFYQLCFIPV
Method in brief: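 In 50mM KPO4, the reaction held 5nM enzyme and KM-level (10uM) Luciferin-H EGE; it ran 60 min at 37C after NADPH regeneration and a 10 min compound preincubation. Luminescence values were scaled to 57uM ketoconazole as complete inhibition.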

[13] = qHTS Assay for Identification of Small Molecule Agonists for Hypoxia Response Element Signaling Pathway (AID 914; active = well fitted activation curve with a large enough effect in the signal ratio, with a control signal flat, not every such curve was filed as active; the % refers to the signal ratio; also: % of control where 0% means no effect); details: ME-180 (cervical carcinoma) HRE-bla reporter, beta-lactamase ratio, CoCl2, 17 h; activation: stronger effect = higher value
Method in brief: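 A beta-lactamase reporter under hypoxia response element control in ME-180 cells served as the system. Compound titrations plus EC50 CoCl2 ran 17 h at 37 degrees Celsius; AC50 values were fitted from %Activity.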

[14] = Confirmation and Secondary Assay for Modulators of Hemoglobin Beta Chain Splicing at IVS2 654 locus (AID 910; active = well fitted curve in the direction sought with a large enough effect; an effect the other way counts as inactive or inconclusive;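 also: per-well total GFP intensity by laser scanning cytometry after 2-day treatment; % of control where 0% means no effect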); details: HeLa EGFP-654 splicing reporter, GFP fluorescence, 48 h; series mostly up to 38.3 µM
Method in brief: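 HeLa cells stably carrying EGFP interrupted by mutant beta-globin IVS2-654 intron (CMV-driven) were treated with compound for 2 days at 37C; corrected splicing was scored as total peak GFP intensity per well (488 nm excitation, 500-520 nm emission).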

SMILES	Potency [1]	activity change, negative = inhibition [2] [%]	Potency [3]	activity change, negative = inhibition [4] [%]	activity, negative = inhibition [5] [%]	Potency [6] [µM]	Potency [7] [µM]	Potency [8]	Potency [9]	Potency [10]	Potency [11]	Potency [12]	activity change, negative = inhibition [3]	activation [13] [%]	outcome [14]
Cc1ccc([C@@H](O)c2cnc(C)n2Cc2ccccc2)cc1	> 11.4 µM	-7.71	inactive	-10.9	-4.84	> 46	> 9.22	inactive	inactive	inactive	0.631 µM (active)	1.26 µM (active)			
COc1cc2nncc(SCc3ccc(Cl)c(Cl)c3)c2cc1OC	> 11.4 µM	0.364	0.794 µM (active)	1.06	-13.6	> 46	> 9.22	inactive	inactive	inactive		2.51 µM (active)			
O=C(O)/C=C\C(=O)Nc1ccc2c(c1)-c1ccccc1C2	> 11.4 µM	-11.5	1 µM (active)	6.68	-8.21	> 46	> 9.22	inactive	inactive	inactive					
NCCCc1c(-c2ccccc2)nc(N)[nH]c1=O	> 11.4 µM	0.759	inactive	4.17	9.18	> 46	> 9.22	inactive	inactive		inactive				
O=C(CSC1=NCCN1)Nc1ccccc1	> 11.4 µM	15	3.98 µM (active)	-6.05	-2.98	> 46	> 9.22	inactive	inactive		1.58 µM (active)				
Cc1cn([C@H]2C[C@H](O)[C@@H](COC(N)=O)O2)c(=O)[nH]c1=O	> 11.4 µM	2.02		0.228	6.97	> 46	> 9.22	inactive	inactive		inactive		-14.6% [at 2.29 µM]		
CN1CCN(c2ccncc2S(=O)(=O)N2CCN(C)CC2)CC1	> 11.4 µM	5.65		-16.5	8.15	> 46	> 9.22	inactive	inactive	inactive			-7.4% [at 2.29 µM]	7.59	
N/C(CC/C(N)=N/O)=N\O	> 11.4 µM	-3.76	inactive	7.17	-0.993	> 46	> 9.22	inactive	inactive		inactive				
O=C(O)c1ccc(/C=N\N=C2c3ccccc3-c3ccccc32)cc1	> 11.4 µM	-12.4	0.126 µM (active)	-25.2	-6.87	> 46	> 9.22	inactive	inactive		inactive				
CC(C)(CN)CN	> 11.4 µM	0.738	inactive	2.82	0.176	> 46	> 9.22	inactive	inactive		inactive				
O=C(O)[C@@H](c1ccccc1)[C@@H](C(=O)O)c1ccccc1	> 11.4 µM	3.89		6.48	-0.514	> 46	> 9.22	inactive	inactive		inactive		-12% [at 2.29 µM]		
COc1ccc(OC)c(-c2cc(C(=O)O)c3cc4ccccc4cc3n2)c1	> 11.4 µM	4.44		15.6	4.07	> 46	> 9.22	inactive	inactive		3.98 µM (active)		-21.4% [at 2.29 µM]		
O=C1NC(=O)[C@@](Cc2ccccc2)(c2cccnc2)N1	> 11.4 µM	-12.7		9.84	-7.87	> 46	> 9.22	inactive	inactive	inactive			-17.1% [at 2.29 µM]	5.55	
O[C@@H](COc1ccc(Cl)cc1Cl)CN1CCCC1	> 11.4 µM	7.86	5.01 µM (active)	2.25	4.26	> 46	> 9.22	inactive	inactive		0.316 µM (active)				
Nc1ccccc1SCc1csc(-c2ccc(Cl)cc2)n1	> 11.4 µM	-17.2	0.631 µM (active)	-25.4	-11.2	> 46	> 9.22	inactive	inactive	inactive		0.501 µM (active)			
Cc1c(N2CCCC2)cc2c(c1NC(=O)c1ccccc1Cl)C(C)(C)CC2(C)C	> 11.4 µM	-3.93		-10.2	-9.5	> 46	> 9.22	inactive	inactive	inactive		0.794 µM (active)	-13.1% [at 2.29 µM]		
Cc1cc(O)c(C(C)C)cc1NC(=O)Nc1cccc2ccccc12	> 11.4 µM	-27.4	0.794 µM (active)	-15.2	-19	> 46	> 9.22	inactive	inactive	inactive		0.0501 µM (active)			
Clc1cc2c(c(CSC3=NCN(CC4CC4)CN3)c1)OCOC2	> 11.4 µM	5.83	3.16 µM (active)	-19.2	0.512	> 46	> 9.22	inactive	inactive		0.199 µM (active)				
O=S(=O)(O)c1ccc(N=Nc2ccccc2)cc1	> 11.4 µM	-9.23	inactive	7.04	0.896	> 46	> 9.22	inactive	inactive		inactive				
CCOC(=O)C1=C(C)NC(=O)N[C@@H]1c1coc2cc(C)cc(C)c2c1=O	> 11.4 µM	-13.4	2.51 µM (active)	17.5	-5.6	> 46	> 9.22	inactive	inactive	inactive				23.8	
S=C1SCN(C2CCCCCCCCCCC2)CN1C1CCCCCCCCCCC1	> 11.4 µM	-6.27		6.16	-6.56	> 46	> 9.22	inactive	inactive	inactive		3.98 µM (active)	-14.7% [at 2.29 µM]		
NS(=O)(=O)c1cc2c(cc1Cl)=NC(CCC(=O)O)=NS=2(=O)O	> 11.4 µM	-7.99	inactive	7.52	10.8	> 46	> 9.22	inactive	inactive		inactive				
CN(C)C(=O)c1ccc(-c2nc(Nc3ccncc3)c3ccccc3n2)cc1	3.84 µM (active)	-14.2	7.94 µM (active)	-7.95	-6.09	> 46	> 46	inactive	inactive	inactive				-8.23	inactive
Clc1ccc2c(N3CCC(CCC4CCN(c5ncnc6cc(Cl)ccc56)CC4)CC3)ncnc2c1	> 11.4 µM	0.285	3.16 µM (active)	0.959	0.136	> 46	> 9.22	inactive	inactive		0.794 µM (active)				
O=C(O)CCC(=O)c1ccc2ccc3cccc4ccc1c2c34	> 11.4 µM	5.4	1.26 µM (active)	19.9	-5.24	> 46	> 9.22	inactive	inactive		inactive				
C[C@]12CC[C@H]3c4ccc(O)cc4CC[C@@H]3[C@H]1C/C(=N/O)[C@H]2O	> 11.4 µM	-6.54	inactive	3.7	1.89	> 46	> 9.22	inactive	inactive		inactive				
CN=C(N)/N=C(\N)Nc1cc2ccccc2c2ccccc12	> 11.4 µM	-3.61	0.251 µM (active)	27.5	12.7	> 46	> 9.22	inactive	inactive		1.58 µM (active)				
CC[C@H]1CN(C)[C@H]2Cc3c([nH]c4ccccc34)C(=O)C[C@H]1[C@H]2C(=O)OC	> 11.4 µM	-2.14	inactive	11.7	8.84	> 46	> 9.22	inactive	inactive		inactive				
O=C1/C(=C/c2cccnc2)SC(=S)N1Cc1ccco1	> 11.4 µM	0.116	0.501 µM (active)	-2.58	-9.72	> 46	> 9.22	inactive	inactive	inactive		3.16 µM (active)			

— PubChem BioAssay (NCATS)
